# Laboratory results: publication PMC7819943, “Rice protein-binding microarrays: a tool to detect cis-acting elements near promoter regions in rice”
# In all, about 68,000 sequences were measured (“fluorescence intensity (a.u.)”: median about 9,100, highest 2% from about 16,000 on). Only a selection was taken, and the highest values are over-represented in it overall.
# Target: OsWRKY34 (Oryza sativa, UniProt Q0JBA9 1-250)
# Assay: protein-binding microarray (RPBM); PBS, 2% BSA, 51.3 ng/ul salmon testes DNA, 50 uM zinc acetate, 200 nM TF, 25 C, 1 h; high values mean tight binding
# Conditions: protein: recombinant; tags: N-terminal polyhistidine and DsRed monomer fusion (pET32a); label: CyDye5-dUTP incorporated in the synthesized complementary strand; 3' TTTTT single-stranded linker to array surface; dsDNA, one strand shown
# Method in brief: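 The binding signal is fluorescence intensity per array feature (arbitrary units). Readings came from an Axon 4000B scanner after a washed, 2% BSA-blocked, double-stranded custom Agilent array had been incubated for 1 h at 25 °C with 200 nM protein and 50 µM zinc acetate. The protein was a Ni–NTA-purified transcription factor fused N-terminally to polyhistidine and DsRed, expressed in E. coli BL21-CodonPlus.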
# Chain of OsWRKY34 (Q0JBA9 entry or part of it): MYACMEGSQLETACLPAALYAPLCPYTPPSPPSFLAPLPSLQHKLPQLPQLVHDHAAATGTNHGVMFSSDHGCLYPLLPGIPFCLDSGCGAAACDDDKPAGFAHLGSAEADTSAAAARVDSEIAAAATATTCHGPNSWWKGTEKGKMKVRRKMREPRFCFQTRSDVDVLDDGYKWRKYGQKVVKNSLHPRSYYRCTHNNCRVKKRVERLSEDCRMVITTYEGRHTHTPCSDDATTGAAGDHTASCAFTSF
row,Sequence,binding signal
1,TAGGTTTTTTTTTACTTTTTAACTTGGCTGATTTTATTGACGGAGTCACCTAGTGCAG,8760 fluorescence intensity (a.u.)
2,GGGTTTGGGTTTTTAGGTTTGGGGAGTTGGGCTGTGTTTACGGAGTCACCTAGTGCAG,22100 fluorescence intensity (a.u.)
3,CCGTTGACTTTTTAGTACGTGTTTGACCATTCGTCTTATTCGGAGTCACCTAGTGCAG,32300 ± 947 fluorescence intensity (a.u.)
4,GGTCATTCATGTATTTTTCTTGCGTTTTGCAATCCTCTGTCGGAGTCACCTAGTGCAG,11200 fluorescence intensity (a.u.)
5,GACCGCCGCCGCTTGAGCTGACCTGACCCCGAGCCGAGCCCGGAGTCACCTAGTGCAG,8250 fluorescence intensity (a.u.)
6,CTGGGGTTGGCCTGGGCTGATATATGTTTGGCGCTCAAAACGGAGTCACCTAGTGCAG,11100 fluorescence intensity (a.u.)
7,CGTCGAGTATCTGTATCTCTAAGCATTTCTTGTTGACTTTCGGAGTCACCTAGTGCAG,10600 fluorescence intensity (a.u.)
8,ATATTTTCCGCCTACCCTGTACGCACGTTTATATACACAACGGAGTCACCTAGTGCAG,9400 fluorescence intensity (a.u.)
9,CTCAGCTTCCGTTATTACCTCTGCGCACAAGTTACCGGGCCGGAGTCACCTAGTGCAG,8720 fluorescence intensity (a.u.)
10,TTTATGTAATGCCTTAAGATCACACATTGACTTATTTTTGCGGAGTCACCTAGTGCAG,8050 fluorescence intensity (a.u.)
11,ACTGAGTATTATTATATCCTAACTAAGTTATCGTACATTCCGGAGTCACCTAGTGCAG,8060 fluorescence intensity (a.u.)
12,TGGCTCTCTCGCTCCTATGTGGCTATGTCTGTCTACCTAACGGAGTCACCTAGTGCAG,10800 fluorescence intensity (a.u.)
13,TCGAGGAGTGGATGGACGGATGGGTGGGTCATCACTGGTCCGGAGTCACCTAGTGCAG,8840 fluorescence intensity (a.u.)
14,TGGGTTGTGGCAGTGTCTTATAAGGCTATATTAAGTCTATCGGAGTCACCTAGTGCAG,8060 fluorescence intensity (a.u.)
15,TGCACTGGGCTCCCATCTGAATGTCCTTATGCCAACCTCCCGGAGTCACCTAGTGCAG,8520 fluorescence intensity (a.u.)
16,TACCTCCGTTTTTTAATAGATGACGCCGTTGACTTTTTCTCGGAGTCACCTAGTGCAG,25000 fluorescence intensity (a.u.)
17,ATTGCCGTTTATATTTGGTCAAATTTAAACGTTTTCTTTTCGGAGTCACCTAGTGCAG,8020 fluorescence intensity (a.u.)
18,TTATGCGTGACTTGTCTTTTTAATTTTTTAATAATTTTTTCGGAGTCACCTAGTGCAG,9370 fluorescence intensity (a.u.)
19,TGGGGTTTTCAGCTTGCCAATGCTGCATTATCTTCTTTTTCGGAGTCACCTAGTGCAG,17200 fluorescence intensity (a.u.)
20,GTTGACTTTTTAGTACGTGTTTGACCATTCGTCTTATTCACGGAGTCACCTAGTGCAG,10100 ± 646 fluorescence intensity (a.u.)
21,TAATACTCCTACTATGGACTTGTTCTCCGTGTTGCTTATTCGGAGTCACCTAGTGCAG,10200 fluorescence intensity (a.u.)
22,GCCGTGGTGGTGTGGGGATCGTGTTGTGGCGGCGGATTGGCGGAGTCACCTAGTGCAG,8690 fluorescence intensity (a.u.)

row,Sequence,binding signal
1,TAAAGCTTTATATAGCTGGCCCGCTGACTTTTTTATATATCGGAGTCACCTAGTGCAG,9020 fluorescence intensity (a.u.)
2,CCACGCTATCCCATGCGATTCGAGAAGGTTCCACACACACCGGAGTCACCTAGTGCAG,8430 fluorescence intensity (a.u.)
3,GGCGGAGCTCGGGATGTGGGAGGAGGAGGGCTATTTATTCCGGAGTCACCTAGTGCAG,14400 fluorescence intensity (a.u.)
4,ATGACTTTAATATGTTAGCTTTTCATGCATGTGTCAATTTCGGAGTCACCTAGTGCAG,8700 fluorescence intensity (a.u.)
5,CTGTTCCATTTCTCCTTGTTGCATCAGTAACTCCAAACCACGGAGTCACCTAGTGCAG,12200 fluorescence intensity (a.u.)
6,ATTTGTCTCTTTCGCGTCGTCTCTAACCTAACGTCCCAGACGGAGTCACCTAGTGCAG,13100 fluorescence intensity (a.u.)
7,GAAAATATCTGAAAGATACCGTTTGTCGTACTCCTTTTCTCGGAGTCACCTAGTGCAG,9000 fluorescence intensity (a.u.)
8,AGTTGGCTATAATATATTTCTTCTCTCTCTATCTCTCATTCGGAGTCACCTAGTGCAG,17700 fluorescence intensity (a.u.)
9,TGCAGGCTTCCACCGCCCGCCTGTCATTGTCGCCCACTGCCGGAGTCACCTAGTGCAG,8760 fluorescence intensity (a.u.)
10,TGCTAAAAAGTCAACGGTGTCAAACATTTCGAAACGGAGGCGGAGTCACCTAGTGCAG,10900 fluorescence intensity (a.u.)
11,GGGAAGGGGAGGGGTGGGCGGAAGGGGACGCCGGTGGTGGCGGAGTCACCTAGTGCAG,17900 fluorescence intensity (a.u.)
12,ACTCTTGGTATGTTCTGCTTAGATACACTGTGTTGCTTGCCGGAGTCACCTAGTGCAG,9380 fluorescence intensity (a.u.)
13,CCTGTAATACTCTCTCCGTCTATAAATATTTGACGCCGTTCGGAGTCACCTAGTGCAG,8560 fluorescence intensity (a.u.)
14,TTTTGAGTTTTTGTGTGAACTGTTTGACCACTCGTCTTATCGGAGTCACCTAGTGCAG,8250 fluorescence intensity (a.u.)
15,AGACAAACTCTGGTTTCCGTGTCCAACGTTTGACCGTTCGCGGAGTCACCTAGTGCAG,11300 fluorescence intensity (a.u.)
16,TGTTTTCTTCTCATTCTTCTTTTTTCCCTTTCTTTTGCTCCGGAGTCACCTAGTGCAG,8390 fluorescence intensity (a.u.)
17,TCACACGTTTCATTGACGTTTCCTAGCATCCGACCTCTCTCGGAGTCACCTAGTGCAG,9620 fluorescence intensity (a.u.)
18,CGGGGCGTGAGGGGTTATGAGTATATTTGTATTTTTTTTTCGGAGTCACCTAGTGCAG,18400 fluorescence intensity (a.u.)
19,TGACGCCGTTGACTTTTTCTCACATGTTTGACTATTCGTCCGGAGTCACCTAGTGCAG,49100 fluorescence intensity (a.u.)
20,TTCCTGTGTTTTGCAATCCGCTGTTTTACACTTACATTCCCGGAGTCACCTAGTGCAG,17300 fluorescence intensity (a.u.)
21,GGAGGTCAGGATTGTTGTGGTGGGGAATTGGAGGGAAATGCGGAGTCACCTAGTGCAG,19600 fluorescence intensity (a.u.)
22,AAAATAGGCCAATAGGGTGTTGAGAGAAAAGGAGATATATCGGAGTCACCTAGTGCAG,17500 fluorescence intensity (a.u.)
